What all share (design): scale not given: direction of the effect not stated beside the values
For assay [1], the target named is Protein translocase subunit SecA (Escherichia coli (strain K12)) (UniProt P10408). The assay is described as follows: Assay to Identify E. coli SecA ATPase Inhibitors. The format is functional. Particulars: 30 µM.
In assay [2] the target is T1, Ubiquitin-activating enzyme e1, putative (Leishmania donovani (strain BPK282A1)) (UniProt E9BSI1).
T1 sequence (whole entry): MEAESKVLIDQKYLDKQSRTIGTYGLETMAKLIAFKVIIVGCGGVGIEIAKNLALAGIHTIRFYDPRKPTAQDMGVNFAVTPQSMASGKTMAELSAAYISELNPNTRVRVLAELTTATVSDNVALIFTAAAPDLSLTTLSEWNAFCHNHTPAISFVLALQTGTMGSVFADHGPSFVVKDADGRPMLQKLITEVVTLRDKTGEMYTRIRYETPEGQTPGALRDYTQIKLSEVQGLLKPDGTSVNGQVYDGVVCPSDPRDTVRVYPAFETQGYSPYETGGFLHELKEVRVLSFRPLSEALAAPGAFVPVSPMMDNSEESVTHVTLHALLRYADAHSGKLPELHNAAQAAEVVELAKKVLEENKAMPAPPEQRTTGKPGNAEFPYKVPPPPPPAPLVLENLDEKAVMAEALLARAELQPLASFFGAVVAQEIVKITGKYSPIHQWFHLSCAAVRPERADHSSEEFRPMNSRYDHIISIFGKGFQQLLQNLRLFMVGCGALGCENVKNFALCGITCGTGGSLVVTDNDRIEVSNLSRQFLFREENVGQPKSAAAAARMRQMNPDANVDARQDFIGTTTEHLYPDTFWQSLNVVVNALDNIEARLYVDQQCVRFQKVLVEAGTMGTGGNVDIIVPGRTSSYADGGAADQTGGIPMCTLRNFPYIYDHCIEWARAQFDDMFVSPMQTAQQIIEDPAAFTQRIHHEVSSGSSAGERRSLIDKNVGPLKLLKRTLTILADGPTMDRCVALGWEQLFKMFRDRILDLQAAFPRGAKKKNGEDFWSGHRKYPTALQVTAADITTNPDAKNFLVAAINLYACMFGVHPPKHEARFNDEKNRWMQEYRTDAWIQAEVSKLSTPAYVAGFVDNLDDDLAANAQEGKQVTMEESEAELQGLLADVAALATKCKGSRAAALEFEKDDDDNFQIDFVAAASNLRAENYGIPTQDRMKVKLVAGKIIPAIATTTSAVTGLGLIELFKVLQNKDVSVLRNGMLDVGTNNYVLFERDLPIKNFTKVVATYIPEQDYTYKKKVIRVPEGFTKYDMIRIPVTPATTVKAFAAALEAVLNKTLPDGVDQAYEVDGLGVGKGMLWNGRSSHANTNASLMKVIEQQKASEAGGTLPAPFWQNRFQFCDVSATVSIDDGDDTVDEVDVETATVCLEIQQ
Description: Leishmania donovani Ubiquitin Activating Enzyme (LdE1). The format is functional. Particulars: 30 µM.

The target in assay [3] is AMP-activated protein kinase, AMPK (Homo sapiens) (UniProt P54646+O43741+P54619+Q9UGJ0+Q9Y478+Q13131+Q9UGI9). The assay is described as follows: AMP-dependent Kinase enzyme assay. An in vitro enzyme assay that detects ADP turnover that is directly proportional to AMPK activity. This uses naive AMPK that is activated during the assay with MK-8722. The format is functional. Particulars: 30 µM.

For assay [4], the target named is Sialic acid-binding Ig-like lectin 9 (Homo sapiens) (UniProt Q9Y336). Description: Hs-Siglec9 ALPHAscreen SOP 20170721. Particulars: 10 µM.
The next assay relates to Trypanosoma cruzi. Description: Trypanosoma cruzi phosphomannomutase and mannose-1-phosphate guanylyltransferase assay. Format: functional. Particulars: 10 µM.
For assay [5], the target named is T2, Arginase-2, mitochondrial (Homo sapiens) (UniProt P78540).
T2 sequence (whole entry): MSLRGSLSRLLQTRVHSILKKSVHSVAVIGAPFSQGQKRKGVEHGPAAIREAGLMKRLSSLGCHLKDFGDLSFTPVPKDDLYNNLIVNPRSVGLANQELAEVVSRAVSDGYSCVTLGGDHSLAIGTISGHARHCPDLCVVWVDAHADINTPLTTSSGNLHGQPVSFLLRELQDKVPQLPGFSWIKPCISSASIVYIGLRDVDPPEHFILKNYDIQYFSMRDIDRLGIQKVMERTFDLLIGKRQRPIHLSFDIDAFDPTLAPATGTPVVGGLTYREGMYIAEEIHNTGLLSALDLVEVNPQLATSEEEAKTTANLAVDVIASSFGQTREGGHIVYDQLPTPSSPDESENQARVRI
Description: in vitro enzyme assay to detect the production of urea directly proportional to the activity of Arginase II. Also: in the data most compounds retested in dose-response had high values. The format is functional. Particulars: 33.3 µM.

Assay [6] concerns the target T3, Proteasome subunit beta (Trypanosoma cruzi) (UniProt O96673).
T3 sequence (whole entry): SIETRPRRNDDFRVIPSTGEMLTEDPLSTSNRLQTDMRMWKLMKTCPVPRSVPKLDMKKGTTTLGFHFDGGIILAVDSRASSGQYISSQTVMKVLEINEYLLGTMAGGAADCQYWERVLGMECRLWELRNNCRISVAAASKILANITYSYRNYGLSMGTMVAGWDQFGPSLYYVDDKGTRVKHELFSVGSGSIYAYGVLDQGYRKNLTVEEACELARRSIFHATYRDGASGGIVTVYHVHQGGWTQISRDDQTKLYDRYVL
The assay is described as follows: Trypanosoma cruzi proteasome chymotrypsin-like activity (TcProtChymo) assay. Also: in the data most compounds retested in dose-response had high values. The format is functional. Particulars: 9.37 µM.

A further assay is filed under the species Homo sapiens. The assay is described as follows: To identify inhibition of the IFN signalling (Jak-Stat) pathway via expression of an eGFP reporter gene under the control of an IFN-stimulated response element (ISRE) containing MxA promoter. Particulars: 30 µM. The format is functional.
Assay [7] deals with T4, Tyrosyl-tRNA synthetase, putative (Trypanosoma cruzi (strain CL Brener)) (UniProt Q4DSP6).
T4 sequence (whole entry): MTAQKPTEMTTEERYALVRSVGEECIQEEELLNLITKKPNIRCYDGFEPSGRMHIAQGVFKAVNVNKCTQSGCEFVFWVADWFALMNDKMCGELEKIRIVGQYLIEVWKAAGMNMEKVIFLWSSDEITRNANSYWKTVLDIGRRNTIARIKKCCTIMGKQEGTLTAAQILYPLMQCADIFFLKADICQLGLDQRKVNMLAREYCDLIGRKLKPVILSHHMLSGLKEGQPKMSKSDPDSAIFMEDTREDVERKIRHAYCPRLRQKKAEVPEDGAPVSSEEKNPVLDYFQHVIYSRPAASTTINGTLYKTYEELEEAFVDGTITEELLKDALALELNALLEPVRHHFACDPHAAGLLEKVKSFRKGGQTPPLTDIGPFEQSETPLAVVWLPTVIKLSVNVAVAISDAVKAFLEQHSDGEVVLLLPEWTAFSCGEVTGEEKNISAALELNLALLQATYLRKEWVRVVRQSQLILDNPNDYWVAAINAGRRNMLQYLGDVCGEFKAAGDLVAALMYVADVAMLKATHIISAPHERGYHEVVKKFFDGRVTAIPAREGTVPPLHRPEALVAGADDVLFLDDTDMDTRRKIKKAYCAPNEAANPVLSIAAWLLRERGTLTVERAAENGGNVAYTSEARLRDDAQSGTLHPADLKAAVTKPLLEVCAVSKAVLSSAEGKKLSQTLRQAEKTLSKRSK
The assay is described as follows: Trypanosoma cruzi tyrosyl tRNA synthetase (TcYRS) _High Tyrosine SOP. Also: in the data most compounds retested in dose-response had high values. The format is functional. Particulars: 30 µM.

The target in assay [8] is T4, Tyrosyl-tRNA synthetase, putative (Trypanosoma cruzi (strain CL Brener)). The assay is described as follows: Trypanosoma cruzi tyrosyl tRNA synthetase (TcYRS) SOP. Format: functional. Particulars: 30 µM.
Assay [9] addresses Chromo domain-containing protein 1 (Saccharomyces cerevisiae (strain ATCC 204508 / S288c) (Baker's yeast)) (UniProt P32657). Description: ScCHD-1 Enzyme Inhibition Assay. Also: in the data most compounds retested in dose-response had high values. The format is functional. Particulars: 30 µM.

For some of these results: Entries with a potency or affinity are not part of this list.

Chain of Sialic acid-binding Ig-like lectin 9 (Homo sapiens) (Q9Y336 whole entry): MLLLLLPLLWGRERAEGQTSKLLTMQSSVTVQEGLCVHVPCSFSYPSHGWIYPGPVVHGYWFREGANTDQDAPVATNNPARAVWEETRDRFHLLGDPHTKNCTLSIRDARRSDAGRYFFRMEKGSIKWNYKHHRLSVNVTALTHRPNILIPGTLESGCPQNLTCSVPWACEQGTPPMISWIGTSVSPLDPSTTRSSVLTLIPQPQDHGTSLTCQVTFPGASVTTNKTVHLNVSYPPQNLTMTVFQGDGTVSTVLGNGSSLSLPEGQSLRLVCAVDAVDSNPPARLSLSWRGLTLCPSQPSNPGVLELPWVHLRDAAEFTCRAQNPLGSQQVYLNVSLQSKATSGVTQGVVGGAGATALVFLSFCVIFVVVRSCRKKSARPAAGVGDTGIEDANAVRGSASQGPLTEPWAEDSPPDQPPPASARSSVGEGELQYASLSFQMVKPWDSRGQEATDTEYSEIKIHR
Chain of Protein translocase subunit SecA (Escherichia coli (strain K12)) (P10408 whole entry): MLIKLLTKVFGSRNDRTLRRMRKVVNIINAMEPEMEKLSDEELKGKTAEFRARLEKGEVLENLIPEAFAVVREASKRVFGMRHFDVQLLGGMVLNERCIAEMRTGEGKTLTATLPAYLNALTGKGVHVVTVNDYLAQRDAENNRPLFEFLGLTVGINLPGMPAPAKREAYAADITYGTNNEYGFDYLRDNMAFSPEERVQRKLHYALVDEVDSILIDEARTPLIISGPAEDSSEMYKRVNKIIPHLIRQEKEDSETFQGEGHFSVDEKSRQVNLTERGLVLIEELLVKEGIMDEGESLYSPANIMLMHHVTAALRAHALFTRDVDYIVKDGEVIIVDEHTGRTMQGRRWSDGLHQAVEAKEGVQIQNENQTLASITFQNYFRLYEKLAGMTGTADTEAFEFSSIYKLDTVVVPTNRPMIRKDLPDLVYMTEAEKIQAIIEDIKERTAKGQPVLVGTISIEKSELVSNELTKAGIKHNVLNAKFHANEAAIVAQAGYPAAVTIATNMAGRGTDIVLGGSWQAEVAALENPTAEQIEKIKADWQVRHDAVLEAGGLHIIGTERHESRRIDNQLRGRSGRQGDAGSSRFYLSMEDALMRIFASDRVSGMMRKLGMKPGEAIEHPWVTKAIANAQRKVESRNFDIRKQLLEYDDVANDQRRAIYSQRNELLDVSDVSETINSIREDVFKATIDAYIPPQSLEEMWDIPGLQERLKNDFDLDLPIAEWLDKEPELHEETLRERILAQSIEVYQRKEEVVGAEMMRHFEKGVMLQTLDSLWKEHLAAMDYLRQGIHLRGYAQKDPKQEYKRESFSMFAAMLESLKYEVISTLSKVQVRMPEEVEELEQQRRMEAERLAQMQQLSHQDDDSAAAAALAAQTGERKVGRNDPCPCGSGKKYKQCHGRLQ
Chain of Chromo domain-containing protein 1 (Saccharomyces cerevisiae (strain ATCC 204508 / S288c) (Baker's yeast)) (P32657 whole entry, the tested form may be a part): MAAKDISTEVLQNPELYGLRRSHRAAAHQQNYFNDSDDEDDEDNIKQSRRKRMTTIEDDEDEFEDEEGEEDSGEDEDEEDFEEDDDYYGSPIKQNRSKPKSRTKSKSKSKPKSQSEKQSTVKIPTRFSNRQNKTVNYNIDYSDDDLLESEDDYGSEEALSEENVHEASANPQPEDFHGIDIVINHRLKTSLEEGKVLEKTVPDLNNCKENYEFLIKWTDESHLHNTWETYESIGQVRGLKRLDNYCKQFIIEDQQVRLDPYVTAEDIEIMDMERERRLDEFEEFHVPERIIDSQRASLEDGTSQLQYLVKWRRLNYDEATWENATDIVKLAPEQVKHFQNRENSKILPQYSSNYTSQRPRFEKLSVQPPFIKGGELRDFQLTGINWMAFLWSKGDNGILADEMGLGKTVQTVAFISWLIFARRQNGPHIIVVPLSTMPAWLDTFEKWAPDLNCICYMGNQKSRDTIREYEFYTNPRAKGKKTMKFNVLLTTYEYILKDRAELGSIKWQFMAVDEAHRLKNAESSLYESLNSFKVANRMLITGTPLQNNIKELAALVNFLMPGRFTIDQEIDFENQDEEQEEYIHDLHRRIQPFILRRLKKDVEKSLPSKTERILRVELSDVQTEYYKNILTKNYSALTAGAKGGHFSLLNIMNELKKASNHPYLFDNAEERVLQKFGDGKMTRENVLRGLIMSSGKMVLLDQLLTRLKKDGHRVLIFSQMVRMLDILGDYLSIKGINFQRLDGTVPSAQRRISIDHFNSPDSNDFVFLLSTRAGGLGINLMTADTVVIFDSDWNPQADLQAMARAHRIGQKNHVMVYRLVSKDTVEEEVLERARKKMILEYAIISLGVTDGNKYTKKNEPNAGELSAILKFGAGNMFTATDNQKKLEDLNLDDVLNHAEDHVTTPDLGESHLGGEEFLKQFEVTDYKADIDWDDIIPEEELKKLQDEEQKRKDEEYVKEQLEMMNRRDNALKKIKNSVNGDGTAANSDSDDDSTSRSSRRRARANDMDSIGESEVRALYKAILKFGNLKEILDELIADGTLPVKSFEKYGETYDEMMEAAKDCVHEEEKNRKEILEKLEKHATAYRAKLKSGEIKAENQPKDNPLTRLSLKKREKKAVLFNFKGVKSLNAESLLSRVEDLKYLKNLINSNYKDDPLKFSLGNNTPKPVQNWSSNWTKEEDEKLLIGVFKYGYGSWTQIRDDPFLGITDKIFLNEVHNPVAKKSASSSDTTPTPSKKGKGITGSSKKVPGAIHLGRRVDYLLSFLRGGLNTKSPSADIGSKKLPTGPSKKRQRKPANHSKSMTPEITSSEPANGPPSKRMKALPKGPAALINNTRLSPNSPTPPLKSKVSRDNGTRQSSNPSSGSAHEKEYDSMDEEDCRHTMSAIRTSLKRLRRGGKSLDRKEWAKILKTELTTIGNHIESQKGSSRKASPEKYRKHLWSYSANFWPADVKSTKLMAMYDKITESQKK

Turning to `CSCC[C@H](N)C(=O)NCc1cc2n(n1)CCCN(C(=O)C1CCC1)C2`, the Percent Effect in assay [1] was -0.458%; in [2], 6.94%; in assay [3], -3.76%; in assay [4] it was 1.43%; in the assay on Trypanosoma cruzi, 8.26%; in assay [5] it was -0.442%. For the same compound, the Percent Effect in [6] was 10.5%; in the assay listed under Homo sapiens, -24.3%; in assay [7], 0%; in assay [8], 12.8%; in assay [9] it was -3.49%.
For `CCc1nnc2n1CC(CNCc1ccncc1)CC2` (stereo unspecified), the Percent Effect in assay [1] is 1.7%; in assay [2], 4.17%; in [3] it was -9.25%; in [4], -5.88%; in the assay on Trypanosoma cruzi, -3.6%; in assay [5], 5.3%. The Percent Effect in assay [6] is 19.6%; in the assay filed under Homo sapiens, -6.46%; in assay [7] it was 5.26%; in assay [8], 0%; in assay [9], -3.45%.
As for `O=C(Nc1cccc(OCc2ccc(F)cc2)c1)C1COCCO1` (stereo unspecified), the Percent Effect in assay [1] was -4.66%; in [2] it was -8%; in [3], 0.674%; in [4], -3.67%; in the assay on Trypanosoma cruzi, -1.27%; in assay [5], 1.04%. In addition, the Percent Effect is 14.3% in [6]; 5.69% in the assay listed under Homo sapiens; -8.2% in [7]; -3.7% in assay [8]; -0.73% in assay [9].
As to `Cc1nnc2n1CCN(CCS(=O)(=O)c1ccccc1)C2`, the Percent Effect in assay [1] was -2.96%; in assay [2], 15.6%; in [3] it was 2.16%; in [4] it was 8.34%; in the assay on Trypanosoma cruzi it was 1.69%; in [5], -3.2%. For the same compound, the Percent Effect is -2.03% in assay [6]; 27.6% in the assay filed under Homo sapiens; 2.91% in [7]; 14.6% in [8]; -8% in assay [9].
Consider `CN(C)CCN(Cc1ccc(Cl)cc1)C(=O)c1cc[nH]n1`, for which the Percent Effect is -2.91% in assay [1]; 20.8% in assay [2]; 3.16% in assay [3]; 18.6% in assay [4]; 2.23% with Trypanosoma cruzi; 3.53% in [5]. For the same compound, the Percent Effect in assay [6] is 17.9%; in the assay listed under Homo sapiens, 3.16%; in assay [7], 7.37%; in assay [8], 17.9%; in [9], -5.67%.
Take `Cc1nnc2n1CCN(C(=O)c1cc(Cl)c[nH]1)C2`: the Percent Effect was -3.51% in assay [1]; -15.8% in [2]; 7.83% in assay [3]; 10.9% in assay [4]; 0.376% in the assay with Trypanosoma cruzi; 1.92% in assay [5]. Besides, the Percent Effect in [6] was 2.84%; in the assay filed under Homo sapiens, -3.3%; in assay [7] it was 0.49%; in assay [8], -4.88%; in assay [9] it was 3.54%.
On to `CNc1nc(CNC(=O)Nc2cccc(-c3nnco3)c2)cs1`, for which the Percent Effect in [1] is -5.07%; in [2], 8.11%; in [3] it was 1.7%; in assay [4], -1.65%; with Trypanosoma cruzi it was -3.81%; in assay [5], -4.25%. For the same compound, the Percent Effect was 4.13% in assay [6]; -4.5% in the assay listed under Homo sapiens; 2.97% in assay [7]; 1.22% in [8]; 4.29% in assay [9].
As to `CC(C)NC(=O)c1nnn(-c2cccc(C(F)(F)F)c2)c1C1CC1`, the Percent Effect in assay [1] is -3.01%; in assay [2] it was 15.3%; in assay [3], -3.96%; in assay [4], 15.4%; in the assay with Trypanosoma cruzi, 5.73%; in assay [5], 15.4%. Further, the Percent Effect in [6] came out at 22.8%; in the assay listed under Homo sapiens it was 11.4%; in assay [7] it was 4.21%; in assay [8], 12.8%; in assay [9] it was 77.3%.
For `Cc1cnn(C2CN(CC(=O)Nc3cccnc3)C2)c1`, the Percent Effect is -4.23% in assay [1]; 7.89% in [2]; -7.32% in assay [3]; -2.24% in [4]; -8.68% with Trypanosoma cruzi; 2.52% in assay [5]. Besides, the Percent Effect was -0.254% in assay [6]; -0.514% in the assay filed under Homo sapiens; -4.43% in assay [7]; 3.7% in assay [8]; 3.7% in [9].
As to `COCc1cnc2n1CCN(C(=O)C1=CCCCC1)C2C` (stereo unspecified), the Percent Effect in assay [1] was 2.94%; in assay [2], 17.3%; in assay [3], -3.72%; in assay [4], -2.8%; with Trypanosoma cruzi, -1.77%; in assay [5], -16.7%. Besides, the Percent Effect is 15.5% in assay [6]; 33% in the assay filed under Homo sapiens; 3.17% in assay [7]; 12.8% in assay [8]; -8.38% in assay [9].
`O=S(=O)(Cc1ccccc1)N1CCCn2cnc(CN3CCCC3)c2C1`: the Percent Effect was -3.85% in [1]; 8% in assay [2]; 20.1% in [3]; -0.361% in assay [4]; -4.44% in the assay with Trypanosoma cruzi; -57.5% in assay [5]. The Percent Effect in [6] was 5.3%; in the assay listed under Homo sapiens, -10%; in assay [7] it was 6.25%; in assay [8] it was -7.5%; in [9], -6.67%.

The values are drawn from ChEMBL document CHEMBL3988442, “University of Dundee, Small-Polar-MMV Screening Library” (2021).
